From PubChem BioAssay (NCATS)
Results filed as inconclusive are left out. Entries that show only a call come without a potency. Unmarked numbers belong to inactive results. Activity calls are given as the source filed them. Calls come from the whole dose curve; as a rule, active = well fitted curve in the direction sought with a large enough effect; inconclusive = small, poorly fitted or top-dose-only effect, or another doubt; inactive = no such curve, though single readings can be large; an effect the other way counts as inactive or inconclusive.

What was measured:
[1] = system: JEG-3; assay: Primary qHTS to identify gynecologic anti-cancer compounds using libraries of approved drugs and bioactive compounds (AID 1345084); conditions: Gynecologic cancer cell panel viability, ATPlite luminescence, 48 h; series mostly up to 57.5 µM; note: nearly all actives have a fitted effect of over 55% in size
In short: (§1)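 Five-point cytotoxicity, 48 h drug exposure at 37 C, 5% CO2, on cells seeded 16 h beforehand. ATP content read by ATPlite luminescence.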

[2] = system: OV90; assay: as above; conditions: Gynecologic cancer cell panel viability, ATPlite luminescence, 48 h; series mostly up to 57.5 µM
In short: as §1

[3] = system: PA-1; assay: as above; conditions: Gynecologic cancer cell panel viability, ATPlite luminescence, 48 h; series mostly up to 57.5 µM
In short: as §1

[4] = system: SKOV3; assay: as above; conditions: Gynecologic cancer cell panel viability, ATPlite luminescence, 48 h; series mostly up to 57.5 µM
In short: as §1

[5] = system: Tov-21-G; assay: as above; conditions: Gynecologic cancer cell panel viability, ATPlite luminescence, 48 h; series mostly up to 57.5 µM
In short: as §1

[6] = system: Tov112D; assay: as above; conditions: Gynecologic cancer cell panel viability, ATPlite luminescence, 48 h; series mostly up to 57.5 µM
In short: as §1

[7] = Drug repurposing screens with cells derived from glioblastoma tumor samples (AID 1345199); conditions: GBM patient neurospheres viability, ATP luminescence, 48 h; note: nearly all actives have a fitted effect of over 40% in size; note: potency is the fitted concentration of half-maximal effect
In short: (§2)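 Primary testing used CD133+ neurospheres from four GBM patients, seven concentrations, 48 h exposure and ATP-based viability; confirmation added three slower-growing patient lines.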

[8] = system: astro; assay: as above; conditions: viability, ATP luminescence, 48 h; series mostly up to 45.9 µM
In short: as §2

[9] = at 45.9 µM (top of the series), tumour line B
[10] = at 45.9 µM (top of the series), tumour line D
[11] = at 46 µM (top of the series), tumour line A
[12] = at 46.1 µM (top of the series), tumour line C
[13] = at 20 µM (top of the series), tumour line C
[14] = at 21.2 µM (top of the series), tumour line B
[15] = at 21.2 µM (top of the series), tumour line D
[16] = at 21.3 µM (top of the series), tumour line A

| SMILES | outcome [1] | Potency [2] | outcome [3] | outcome [4] | outcome [5] | outcome [6] | activity, negative = cell killing [7, 9] [%] | activity, negative = cell killing [7, 10] [%] | activity, negative = cell killing [7, 11] [%] | activity, negative = cell killing [7, 12] [%] | outcome [8] | activity, negative = cell killing [7, 13] [%] | activity, negative = cell killing [7, 14] [%] | activity, negative = cell killing [7, 15] [%] | activity, negative = cell killing [7, 16] [%] | Potency ([7]; tumour line A) |
| --- | --- | --- | --- | --- | --- | --- | --- | --- | --- | --- | --- | --- | --- | --- | --- | --- |
| CCN(CC)S(=O)(=O)c1ccc(C(=O)O)cc1 | inactive | inactive | inactive | inactive | inactive | inactive | -12.2 | -3.35 | -16.8 | -15.2 | inactive |  |  |  |  |  |
| O=C(O)c1ccc(OCCCOc2ccc(C(=O)O)cc2)cc1 | inactive | inactive | inactive | inactive | inactive | inactive | -4.79 | -29 | -33.4 | -12 | inactive |  |  |  |  |  |
| O=C(O)c1ccccc1OP(=O)(O)O | inactive | inactive | inactive | inactive | inactive | inactive | -8.79 | 13.5 | -28.4 | -24.8 | inactive |  |  |  |  |  |
| CC(=O)N(CC(O)CN(C(C)=O)c1c(I)c(C(=O)NCC(O)CO)c(I)c(C(=O)NCC(O)CO)c1I)c1c(I)c(C(=O)NCC(O)CO)c(I)c(C(=O)NCC(O)CO)c1I (configuration not stated) | inactive | inactive | inactive | inactive | inactive | inactive |  |  |  |  | inactive | 4.37 | -1.18 | 15.1 | -9.07 |  |
| CN/C(=C\[N+](=O)[O-])NCCSCc1csc(CN(C)C)n1 | inactive | inactive | inactive | inactive | inactive | inactive |  |  |  |  | inactive | -1.68 | 0.685 | -13.3 | -19.6 |  |
| NC(=O)NS(=O)(=O)c1ccc(N)cc1 | inactive | inactive | inactive | inactive | inactive | inactive | -9.53 | 9.92 | -3.84 | 3.57 | inactive |  |  |  |  |  |
| C/C=C/C(=O)N(CC)c1ccccc1C | inactive | inactive | inactive | inactive | inactive | inactive |  |  |  |  | inactive | -3.94 | 0.996 | -17.6 | -13.7 |  |
| CC(O)CCCCn1c(=O)c2c(ncn2C)n(C)c1=O (configuration not stated) | inactive | inactive | inactive | inactive | inactive | inactive | -11.9 | -16.4 | -31.9 | -1.44 | inactive |  |  |  |  |  |
| COCC(=O)Nc1c(I)c(C(=O)NCC(O)CO)c(I)c(C(=O)N(C)CC(O)CO)c1I (configuration not stated) | inactive | inactive | inactive | inactive | inactive | inactive |  |  |  |  | inactive | 5.9 | -2.18 | -2.4 | -10.5 |  |
| CN1CCCN=C1COC(=O)C(O)(c1ccccc1)C1CCCCC1 (configuration not stated) | inactive | inactive | inactive | inactive | inactive | inactive | -22.5 | -25.7 |  | -4.53 | inactive |  |  |  |  | 11.2 µM (active) |
| Nc1ccncc1N | inactive | inactive | inactive | inactive | inactive | inactive | -7.35 | -6.96 | -18.3 | -14.3 | inactive |  |  |  |  |  |
| Nc1ccc(C(=O)Oc2ccccc2)c(O)c1 | inactive | inactive | inactive | inactive | inactive | inactive |  |  |  | -12.2 |  |  |  |  |  | 11.2 µM (active) |
| NS(=O)(=O)c1cc2c(cc1C(F)(F)F)NCNS2(=O)=O | inactive | inactive | inactive | inactive | inactive | inactive |  |  |  |  | inactive | -8.4 | 8.4 | -16.1 | -5.19 |  |
| C[C@@H]1CCC[C@H](C)N1 | inactive | inactive | inactive | inactive | inactive | inactive |  |  |  |  | inactive | -13.9 | -3.64 | -2.57 | -18 |  |
| C[C@]1(Cn2ccnn2)[C@H](C(=O)O)N2C(=O)C[C@H]2S1(=O)=O | inactive | inactive | inactive | inactive | inactive | inactive | -6.98 | -15.1 | -24.4 | -1.25 | inactive |  |  |  |  |  |
| O=C(O)CCC(=O)O | inactive | inactive | inactive | inactive | inactive | inactive | -11.8 | -1.31 | -19 | 36.7 | inactive |  |  |  |  |  |
| CNc1c2c(nn1C)CCCC2 | inactive | inactive | inactive | inactive | inactive | inactive | -7.34 | -0.633 | -5.91 | -14.3 | inactive |  |  |  |  |  |
| O=C(NCN1CCOCC1)c1cnccn1 | inactive | inactive | inactive | inactive | inactive | inactive | -3.93 | -22.6 | -8.03 | -4.53 | inactive |  |  |  |  |  |

| SMILES | outcome [1] | Potency [2] | outcome [3] | outcome [4] | outcome [5] | outcome [6] | activity, negative = cell killing [7, 9] [%] | activity, negative = cell killing [7, 10] [%] | activity, negative = cell killing [7, 11] [%] | activity, negative = cell killing [7, 12] [%] | outcome [8] | activity, negative = cell killing [7, 13] [%] | activity, negative = cell killing [7, 14] [%] | activity, negative = cell killing [7, 15] [%] | activity, negative = cell killing [7, 16] [%] | Potency ([7]; tumour line A) |
| --- | --- | --- | --- | --- | --- | --- | --- | --- | --- | --- | --- | --- | --- | --- | --- | --- |
| CCCCCCCCCCCCCCCCC(C(=O)O)C(O)(CC(=O)O)C(=O)O (configuration not stated) | inactive | inactive | inactive | inactive | inactive | inactive | -24.2 | -4.12 | -28.6 | -24.9 |  |  |  |  |  |  |
| CC(C)c1cc2c(cc1S(=O)(=O)O)[C@@]1(C)CCC[C@@](C)(C(=O)O)[C@@H]1CC2 | inactive | inactive | inactive | inactive | inactive | inactive | -17.5 | -7.28 | -18.1 | -15.9 |  |  |  |  |  |  |
| Cn1cc(C(=O)[C@@H]2CCc3nc[nH]c3C2)c2ccccc21 | inactive | inactive | inactive | inactive | inactive | inactive |  |  |  |  |  |  |  |  |  |  |
| CN(C(=O)c1c(O)c2ccccc2n(C)c1=O)c1ccccc1 | inactive | inactive | inactive | inactive | inactive | inactive | -5.78 | -11.8 | -31.5 | -28.1 | inactive |  |  |  |  |  |
| CC(C)(C)C(=O)OCOC(=O)[C@@H]1N2C(=O)[C@@H](NC(=O)[C@H](N)c3ccccc3)[C@H]2SC1(C)C | inactive | inactive | inactive | inactive | inactive | inactive |  |  |  |  | inactive | 0.2 | -3.35 | -17.5 | -4.53 |  |
| O=C(NCCCN1CCOCC1)c1ccc(Cl)cc1 | inactive | inactive | inactive | inactive | inactive | inactive | -1.61 | -16.9 | -28.4 | -13.2 | inactive |  |  |  |  |  |
| CC(=O)N[C@@H](CC(C)C)C(=O)O | inactive | inactive | inactive | inactive | inactive | inactive | -11.1 | -9.62 | -21.1 | -11.2 | inactive |  |  |  |  |  |
| CCCCCCCCCCC(CO)CCCCCCCC (configuration not stated) | inactive | inactive | inactive | inactive | inactive | inactive | -11.9 | -0.979 |  | 14 | inactive |  |  |  |  | 25.1 µM (active) |
| CC1(C)[C@@H](OC(=O)CCC(=O)O)CC[C@]2(C)[C@H]3C(=O)C=C4[C@@H]5C[C@@](C)(C(=O)O)CC[C@]5(C)CC[C@@]4(C)[C@]3(C)CC[C@@H]12 | inactive | inactive | inactive | inactive | inactive | inactive |  |  |  |  | inactive | -5.99 | -8.6 | -19.2 | -22.2 |  |
| CN[C@@H]1[C@H](O)[C@H](NC)[C@H]2O[C@@]3(O)C(=O)C[C@@H](C)O[C@H]3O[C@@H]2[C@H]1O | inactive | inactive | inactive | inactive | inactive | inactive |  |  |  |  | inactive | -1.47 | -21.3 | 0.484 | -6.42 |  |
| CC1(C)S[C@@H]2[C@H](N=CN3CCCCCC3)C(=O)N2[C@H]1C(=O)O | inactive | inactive | inactive | inactive | inactive | inactive | 0.648 | 9.1 | -11.3 | -4.3 | inactive |  |  |  |  |  |
| CCOc1cc(NC(C)=O)ccc1C(=O)OC | inactive | inactive | inactive | inactive | inactive | inactive | -7.75 | -29.2 | -29.3 | 2.82 | inactive |  |  |  |  |  |
| C=CCSCC1Nc2cc(Cl)c(S(N)(=O)=O)cc2S(=O)(=O)N1 (configuration not stated) | inactive | inactive | inactive | inactive | inactive | inactive | -4.84 | -16.7 | -17.1 | -16.4 | inactive |  |  |  |  |  |
| CCCNC(C)C(=O)Nc1c(C)csc1C(=O)OC (configuration not stated) | inactive | inactive | inactive | inactive | inactive | inactive |  |  |  |  | inactive | 8.39 | -2.83 | -13.6 | -41.7 |  |
| C/C(=C(\CCO)SS/C(CCO)=C(\C)N(C=O)Cc1cnc(C)nc1N)N(C=O)Cc1cnc(C)nc1N | inactive | inactive | inactive | inactive | inactive | inactive | 0.803 | 1.23 | -2.85 | 0.411 |  |  |  |  |  |  |
| O=C1c2ccccc2C(=O)C1c1ccc(Br)cc1 | inactive | inactive | inactive | inactive | inactive | inactive | -20.2 | -25.8 |  | -18.3 |  |  |  |  |  |  |
| C[C@@H]1O[C@@H](OC[C@H]2O[C@@H](Oc3c(-c4ccc(O)c(O)c4)oc4cc(O)cc(O)c4c3=O)[C@H](O)[C@@H](O)[C@@H]2O)[C@H](O)[C@H](O)[C@H]1O | inactive | inactive | inactive | inactive | inactive | inactive | -2.66 | 3.42 | -16.5 | -1.98 | inactive |  |  |  |  |  |
